Assay outcomes: PubChem, National Center for Advancing Translational Sciences (NCATS)
HepG2 viability: qHTS for Inhibitors of TGF-b: Cytotox Counterscreen; HepG2 CAGA-GFP viability, ATP luminescence, 18 h; Potency, µM (series often up to 46.1 µM), hits mostly cytotoxic; 410,000 compounds, 0.76% hits
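HepG2 CAGA-GFP cells (1000/well, DMEM with 1% FBS) received compound, then TGF-beta at 500 pg/mL final, and were incubated 18 hours at 37 degrees C. Viability was read by CellTiter-Glo luminescence. Media-only wells were set as complete cell-killing and DMSO as no toxicity.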
TGFb inhibitor: qHTS for Inhibitors of TGF-b | HepG2 CAGA-GFP TGF-b/SMAD3 reporter, GFP fluorescence, 18 h; TGF-beta stimulated, 500 pg/mL final | Potency, µM (doses to about 46.1 µM), hits mostly inhibitors | 410,000 compounds, 1.2% hits; also: nearly all actives have a fitted effect of over 65% in size
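Cell-based qHTS in HEPG2 carrying a CAGA-GFP Smad reporter; compounds added before 500 pg/mL final TGF-beta, 18 h incubation at 37 degrees C, GFP fluorescence quantified per cell by imaging cytometry.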
TDP1 cell noCPT: qHTS for Inhibitors of human tyrosyl-DNA phosphodiesterase 1 (TDP1): qHTS in cells in absence of CPT. DT40 Tdp1-/- hTDP1 cells, no CPT, ATP luminescence, 48 h. Potency, µM (top dose mostly 46.2 µM), actives largely listed as inhibitors. 420,000 compounds, 15% hits; also: nearly all actives have a fitted effect of over 55% in size
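DT40 Tdp1-/-;hTDP1 cells, no CPT (DMSO vehicle only), 400 cells/well; compounds pin-transferred; ≥48 hr, 37 °C; CellTiter-Glo 30 min RT dark, luminescence read.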
TDP1 cell CPT: qHTS for Inhibitors of human tyrosyl-DNA phosphodiesterase 1 (TDP1): qHTS in cells in presence of CPT | chicken DT40 Tdp1-/-;hTDP1 cells + 20 nM CPT, ATP luminescence, 48 h | Potency, µM (top dose mostly 46.2 µM), actives largely listed as inhibitors | 420,000 compounds, 12% hits; also: nearly all actives have a fitted effect of over 55% in size
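Chicken DT40 Tdp1-/- cells complemented with human TDP1, 400 cells/well, exposed to compounds plus 20 nM camptothecin for at least 48 h at 37 C; viability read as ATP content by CellTiter-Glo luminescence.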
TDP1 inh: qHTS Assay for Inhibitors of Tyrosyl-DNA Phosphodiesterase (TDP1). Tyrosyl-DNA phosphodiesterase 1 (Homo sapiens), Q9NUW8. recombinant TDP1, AlphaScreen DNA substrate cleavage. Potency, µM (titrated, usually from 130 µM), most hits filed as inhibitors. 350,000 compounds, 0.28% hits. AID 485290, 2010; also: nearly all actives have a fitted effect of over 40% in size
Target sequence (Q9NUW8 whole entry, looked up): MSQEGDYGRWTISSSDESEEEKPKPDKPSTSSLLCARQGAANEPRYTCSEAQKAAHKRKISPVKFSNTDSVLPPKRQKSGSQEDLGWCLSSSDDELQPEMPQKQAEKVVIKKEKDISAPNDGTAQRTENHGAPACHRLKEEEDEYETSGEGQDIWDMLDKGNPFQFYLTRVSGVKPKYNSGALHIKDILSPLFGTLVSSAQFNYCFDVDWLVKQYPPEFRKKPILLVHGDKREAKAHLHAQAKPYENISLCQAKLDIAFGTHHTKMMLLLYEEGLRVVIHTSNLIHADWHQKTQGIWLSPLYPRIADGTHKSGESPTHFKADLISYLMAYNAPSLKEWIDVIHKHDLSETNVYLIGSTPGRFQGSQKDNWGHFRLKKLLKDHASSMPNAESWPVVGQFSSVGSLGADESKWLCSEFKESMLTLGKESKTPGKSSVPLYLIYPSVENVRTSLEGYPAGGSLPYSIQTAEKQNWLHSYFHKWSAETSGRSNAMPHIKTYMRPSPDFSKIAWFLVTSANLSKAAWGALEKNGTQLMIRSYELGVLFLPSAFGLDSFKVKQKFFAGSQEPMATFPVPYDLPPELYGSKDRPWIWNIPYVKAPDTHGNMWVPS
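E. coli-derived human Tdp1, 1 nM final. Cpd preinc 15 min RT; substrate 15 nM final, 5 min RT; AS bead mix 10 ug/ml final, 10 min RT. Signal loss = tyrosine-FITC cleavage. No-enzyme wells = max signal.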
IL1B secr inh: qHTS for Inhibitors of Inflammasome Signaling: IL-1-beta AlphaLISA Primary Screen | THP-1 LPS/ATP IL-1B secretion, AlphaLISA, 16 h; hits give low values | activity change, % at 57.5 µM | 360,000 compounds, 4.7% hits | AID 743279, 2014; in the data active = activity change below about -50%; inconclusive = mostly about -30% to -49%
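Secreted IL-1B measured by AlphaLISA bead assay after 16 h compound exposure of THP-1 cells; compounds (final up to 57.5 uM) added 1 h before LPS (250 ng/mL) and ATP (1.25 mM) stimulation; lower signal means less secretion.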
Hits are given with their value; . = inactive; ? = inconclusive; / = no result shown; [ ] = remark or other dose. Rows were chosen to be rich in hits. Some 19% of all compounds tested hit in one or more screens of this group. Unless noted, calls follow the shape of the dose curve; as a rule, active = well fitted curve in the direction sought with a large enough effect; inconclusive = small, poorly fitted or top-dose-only effect, or another doubt; inactive = no such curve, though single readings can be large; an effect the other way counts as inactive or inconclusive.

SMILES	HepG2 viability	TGFb inhibitor	TDP1 cell noCPT	TDP1 cell CPT	TDP1 inh	IL1B secr inh
COC(=O)C1CCN(CC(=O)Nc2cc(C)c3c(=O)oc4ccccc4c3n2)CC1	.	.	?	.	.[12.3 µM]	/
C/C(=N\NC(=O)c1ccccc1O)c1ccc(NC(=O)Cc2ccccc2)cc1	.	.	.	.	56µM	.
CC(=O)Nc1ccc(NC(=O)c2ccc(C)c(S(=O)(=O)Nc3cccc(C)c3)c2)cc1	.	.	?	?	.	.
CC(C)(C)n1cnc2cc(NCc3ccc(Br)cc3)ccc21	.	?	?	?	/	?
O=C(O)c1ccc(S(=O)(=O)Nc2ccc3c(c2)OCCO3)cc1	.	.	.	.	.	.
C=CCn1c(SCC(=O)Nc2ccccc2)nnc1-c1cccc(S(=O)(=O)N2CCOCC2)c1	.	.	?	.	.	.
CCC(C)C(NC(=O)C(Cc1ccc(O)cc1)NC(=O)C(N)C(C)C)C(=O)NC(Cc1cnc[nH]1)C(=O)N1CCCC1C(=O)NC(Cc1ccccc1)C(=O)O (stereo not drawn)	/	/	/	/	.	/
Cc1oc2c(C)c3oc(=O)c(CC(=O)N4CCCCC4)c(C)c3cc2c1C	.	.	20.6µM	20.6µM	.	/
CCc1nc2c(OCC(=O)c3ccc(Cl)cc3Cl)cccn2c1N(C=O)Cc1ccccc1	.	?	?	21µM	/	.
CCOC(=O)c1c(C)[nH]c(CCC(=O)NC(C)c2ccccc2)c1C (stereo not drawn)	.	?	18.4µM	?	.	/
Cc1ccc(-c2nc(CS(=O)CC(=O)N3CCN(c4ccc(Cl)cc4)CC3)c(C)o2)cc1 (stereo not drawn)	.	.	21µM	16µM	.	/
COc1ccc2c(c1OC)C(=O)OC2Nc1ccccn1 (stereo not drawn)	.	?	.	.	.	.
CCN(C(=O)c1ccc(C(=O)N(CC)c2ccccc2C)cc1)c1ccccc1C	.	?	16µM	?	.[2.28 µM]	/
CCOC(=O)c1ccc(Oc2nc(NC(C)(C)C)nc(N(C)C)n2)cc1	.	.	20.6µM	13µM	.	.
O=C(CSc1nnc(CNC(=O)c2cccc(F)c2)n1-c1ccccc1)Nc1ccccc1F	.	?	.	.	.	/
COCC(=O)N1CCC2(CC1)CN(c1ccncc1)C2	/	/	.	.	/	/
Cc1ccc(NC(=O)C2(C)Cc3ccccc3C(=O)O2)cc1 (stereo not drawn)	.	.	.	.	.	.
Cc1ccc(SCCN2CCN(CCc3ccccc3)CCC2=O)cc1	.	?	16µM	16µM	.	.
COc1ccccc1N1CCN(C(=O)c2ccc3c(c2)N(Cc2ccccc2)C(=O)c2ccccc2S3(=O)=O)CC1	.	/	12µM	?	.	/
COc1ccc(COC(=O)N/N=C2/C[C@@H](O)[C@@H](O)[C@@H]3[C@@H]4C(=O)N(c5cccc(Oc6ccccc6)c5)C(=O)[C@H]4CC[C@@H]23)cc1	/	/	/	/	.[21 µM]	/
CCOc1ccc2c3c(c(=O)oc2c1OCC)CCCC3	.	.	?	?	.	-52
CCc1c(C)c2ccc(O)c(CN3CCN(c4ccccc4)CC3)c2oc1=O	.	/	21µM	15µM	.	/
Cc1ccc(NC(=O)CN2C(=O)S/C(=C\c3cccn3-c3cccc(C(=O)O)c3)C2=O)c(C)c1	.	.	.	.	50µM	.
O=C(Nc1cccc(NC(=O)c2ccccc2Cl)c1)c1cccc(Br)c1	.	.	?	?	.[12.3 µM]	/
CN(Cc1ccco1)Cc1cc(-c2ccnc3cc(Cl)ccc23)ccc1O	/	/	?	.[9.04 µM]	/	/
SMILES	HepG2 viability	TGFb inhibitor	TDP1 cell noCPT	TDP1 cell CPT	TDP1 inh	IL1B secr inh
COc1cc(/C=C/c2ccc3cccc([N+](=O)[O-])c3n2)ccc1OCC(=O)O	.	?	.	.	.	.
O=c1[nH]c(=S)[nH]c2c1C(c1ccccc1)OC(C1CCCCC1)C2 (stereo not drawn)	/	/	.	.	/	.
COc1ccc(N2CCN(C(=O)CN3C(=O)CSc4c3c(C)nn4-c3ccccc3)CC2)cc1	.	.	?	?	.	/
O=C(Cn1cnc2c(nnn2-c2cccc(Cl)c2)c1=O)NCc1ccccc1	.	.	.	.	/	.
CC(C)n1cc(CN2CCC(Oc3ccc(C(=O)N4CCCCC4)cc3)CC2)cn1	.	.	.	.	.	.
O=C(c1cnn(-c2nccc(-c3ccco3)n2)c1C1CC1)N1CCCCC1c1cccnc1 (stereo not drawn)	/	/	.	.[9.04 µM]	/	/
CCCCOC(=O)CSc1nnc(-c2ccccc2)o1	.	.	.	.	.	/
COc1ccc(/C=C/C(=O)c2c(C)cc(C)[nH]c2=O)c2ccccc12	12.6µM	17.8µM	?	?	/	-99.3
Cc1ccccc1-n1nc2c(c1NC(=O)c1c(-c3ccccc3Cl)noc1C)CSC2	.	?	20.6µM	.	.	.
CCC(=O)N1CCCc2cc(S(=O)(=O)Nc3ccc(C)c(C)c3)ccc21	.	?	18µM	23µM	.	/
NS(=O)(=O)c1ccc(OC(=O)CNC(=O)OCc2ccccc2)cc1	.	.	.	.	/	.
COc1ccc(Cl)cc1NC(=O)Cn1ccn(-c2cc(C)cc(C)c2)c(=O)c1=O	.	.	?	?	.	/
O=C(Nc1nnc(C2CC2)s1)C1CCCCC1	.	.	.	.	.	.
CN(C)c1ccc(N=Nc2ccccc2C(=O)OCC(=O)Nc2ccccc2C(F)(F)F)cc1	.	.	23µM	?	.	.
CS(=O)(=O)N1CCCCC1c1cc(C(=O)Nc2cccc3c2CCCC3)no1 (stereo not drawn)	.	.	9.2µM	15µM	/	.
O=C(Cc1ccc(Cl)cc1)Nc1nnc2n1CCS2	.	.	.	.	.	/
O=C1CC[C@@H](CN(Cc2cccnc2)C2CCN(c3ccc(NC(=O)c4cnccn4)cc3)CC2)N1	/	/	.	.	/	/
CN(Cc1ccc(F)cc1)S(=O)(=O)c1nnc(NC(=O)c2ccccc2Cl)s1	.	?	?	?	.	/
O=C(Nc1nc(-c2ccccn2)cs1)c1ccc(-c2ccccc2F)o1	.	14.1µM	10.3µM	5.8µM	.	.
CC(C)[C@H](NC(=O)OC(C)(C)C)c1nnc(S(=O)(=O)Cc2c(F)cccc2Cl)o1	20µM	11µM	1.6µM	1.2µM	.	?
C/C(CCN1CCc2nc(-c3ccccc3)c(-c3ccccc3)cc2C1)=N\OC[C@@H](O)[C@@H]1O[C@@H]2OC(C)(C)O[C@@H]2[C@H]1O	/	/	/	/	.[21 µM]	/
COc1ccccc1C1CC(c2ccc(C)cc2)Nc2ncnn21 (stereo not drawn)	.	.	18µM	?	.	.
CCN(Cc1nc(-c2cccc(C)c2)no1)C(=O)c1ccc2c(c1)OCO2	.	.	.	.	.[0.0935 µM]	-69
CCCCN(C(=O)CNC(=O)c1ccco1)C(C(=O)NC1CCCCC1)c1cccnc1 (stereo not drawn)	.	.	.	.	.[0.0935 µM]	.
COC(=O)[C@H](Cc1ccccc1)NC(=O)C1CCN(C(=O)[C@H](C)NS(=O)(=O)c2ccc(C)cc2)CC1	.	.	.	.	.	-50.0
CCOC(=O)C1(Cc2cccc(OC)c2)CCN(Cc2cnc(N)nc2)CC1	.	.	.	.	/	.
